Bioassay records as filed in PubChem BioAssay.
SARS 3CLpro inh = SARS-CoV 3CLpro protease inhibition. inhibition, % at 6 µM. recombinant SARS-CoV 3CLpro, quenched FRET peptide cleavage. 290,000 tested, 0.14% active; in the data active = inhibition above about 12%
BoNT F protease = BoNT F light chain protease inhibition; Multiplex microsphere protease cleavage assay, flow cytometry; 360,000 tested, 0.22% active; AID 588497; inhibition, % at 10 µM; in the data active = inhibition above about 35%, passing the limit was not always enough; inconclusive = no clear call, values can overlap the other calls
BoNT A protease = BoNT A light chain protease inhibition | multiplex microsphere protease substrate cleavage, flow cytometry | inhibition, % at 10 µM | 360,000 tested, 0.17% active | AID 588499
Bead autofluor = flagged as autofluorescent in microsphere protease counterscreen; 360,000 tested, 3.1% active; fluorescence intensity (test concentration not listed); compound autofluorescence counterscreen, microsphere flow cytometry; stronger effect = higher value; AID 624483; in the data active = fluorescence intensity above about 16000; inconclusive = no clear call, values can overlap the other calls
Anthrax LF prot = inhibitors of Bacillus anthracis lethal factor protease. P15917. multiplex microsphere protease cleavage assay, LF. inhibition, % at 10 µM. 360,000 tested, 0.12% active. AID 588501
Numbers stand for hits; i = inactive; ? = inconclusive; nt = no result given. Sampled rows, rich in hits. Any-hit rate of the full collection: about 3.5%. Cut-off read from the data, not from the text of the source, unless noted: active = inhibition above about 30%; inconclusive = no clear call, values can overlap the other calls; inactive = below that.

SMILES	SARS 3CLpro inh	BoNT F protease	BoNT A protease	Bead autofluor	Anthrax LF prot
CCOc1ccc(C(=O)NC(=S)Nc2ccc(N3CCC(C)CC3)cc2)cc1[N+](=O)[O-]	i	39	i	i	i
CCN1CCN(c2ccc([N+](=O)[O-])cc2S(=O)(=O)N2CCOCC2)CC1	i	i	i	i	i
COc1cc(/C=N/N2CCN(Cc3ccc(Cl)cc3)CC2)ccc1OC(C)=O	i	?	i	i	i
COc1ccc(-c2cc(=O)n(-c3nc4ccccc4[nH]3)[nH]2)cc1	i	i	?	23993	i
O=C(N1CCCCC1)N1CCN(C(c2ccccc2)c2ccccc2)CC1	i	i	i	i	i
COc1ccccc1Oc1ccc(S(=O)(=O)N2CCCCC2)cc1NC(=O)CCNC(C)=O	i	i	i	i	i
O=C(COc1ccc(Cl)cc1)Nc1nc(-c2ccncc2)cs1	i	i	i	i	i
CC1CCN(CCNC(=O)c2ccc(NC(=O)C3CCCO3)cc2)CC1 (centres undefined)	i	i	i	i	i
CCN(CC)CCCN(Cc1cc2cc3c(cc2[nH]c1=O)OCO3)C(=S)NCCCN(C)C	i	?	i	i	i
Cc1ccc(-c2ccc(CCC(=O)O)n2CC2CCCO2)cc1 (centres undefined)	i	i	?	22736	i
O=c1[nH]cnc2c1sc1nc(-c3ccccc3)c3c(c12)CCCC3	i	i	i	i	i
CCOC(=O)Cc1nnc(NC(=O)c2ncn[nH]2)s1	i	i	i	23312	i
Cc1cccc(OCc2nnc(SCC(=O)N3CCCC3)n2C)c1	i	i	i	16407	i
O=[N+]([O-])c1c(NCCO)cc(N2CCCCCC2)c2nonc12	i	?	i	i	100
Cc1ccc(-c2[nH]ncc2C(=O)c2ccccc2C)c(O)c1	i	35.7	i	i	i
O=C(Nc1ccccc1)N1CCN(c2nc3ccccc3s2)CC1	i	i	i	21122	i
O=C(N1CCOCC1)N1CCN(C(c2ccccc2)c2ccccc2)CC1	i	i	i	21654	i
CC1(C)ON=C(c2cccc(F)c2)NC1=O	nt	i	i	i	i
Cc1ccc(Cc2c(-c3cccc(Cl)c3)nc3cc(C)c(Br)c(C)n23)cc1	nt	i	i	i	i
Cc1c(Br)ccc(NC(=O)CCN2C(=O)C3C4CCC(C4)C3C2=O)c1C (centres undefined)	i	i	?	23010	i
Cc1ccc(-n2c(C)nn(CC#N)c2=O)cc1	i	i	i	i	i
Cc1ccc(NC(=S)NNC(=O)c2c([N+](=O)[O-])c(C)nn2C)cc1	i	i	i	23365	i
CNCCCCOc1ccccc1-c1ccccc1	i	i	i	i	i
COC[C@H]1CCCN1c1ccc2c(c1)O[C@@H](COCc1ccccc1)CN([C@@H](C)c1ccccc1)S2(=O)=O	nt	i	i	i	i
O=C(C1CC(=O)N(c2ccc(F)cc2)C1)N1CCN(c2ccc(F)cc2)CC1 (centres undefined)	i	i	i	i	i
SMILES	SARS 3CLpro inh	BoNT F protease	BoNT A protease	Bead autofluor	Anthrax LF prot
Cc1ccc(S(=O)(=O)N(CC(=O)N2CCN(c3ccc(F)cc3)CC2)C2CCCCC2)cc1	i	i	i	23859	i
C#CCNC(=O)C1=C[C@@H](C(C)(C)C)C[C@@H](OCc2ccc(CO)cc2)O1	i	i	i	i	i
O=C1C2CC=CCC2C(=O)N1c1cccc(OS(=O)(=O)c2ccc3ccccc3c2)c1 (centres undefined)	i	i	?	20101	i
c1ccc(CNc2ccc(CNc3ncn[nH]3)cc2)cc1	i	i	?	22732	i
CCOC(=O)c1[nH]c(C)c(/C(O)=C2\C(=O)C(=O)N(CCN(C)C)C2c2cccc(OC)c2OC)c1C (centres undefined)	i	i	i	18747	i
COc1ccc(-n2c(SCC(N)=O)nnc2-c2ccco2)cc1	i	?	i	i	i
Nc1nonc1-n1nnc(C(=O)N/N=C/c2cc(Br)cs2)c1-c1ccccc1	i	i	i	i	i
CCOC(=O)c1c(/N=C/c2c(O)n(-c3ccc(F)cc3)c(=S)[nH]c2=O)sc2c1CCCC2	i	43	101	i	56
CCC1Oc2ccc(C)cc2N(CC(=O)NCCC2=CCCCC2)C1=O (centres undefined)	i	i	?	18757	i
O=C(CSc1n[nH]c(-c2ccco2)n1)N1c2ccccc2Sc2ccccc21	i	i	i	22111	i
COc1ccc(N(CC(=O)Nc2cc(Cl)ccc2OC)S(=O)(=O)c2c(C)noc2C)cc1	i	i	?	20289	i
CCOC(=O)c1sc2nc(CC(=O)OC)nc(NCCN(CC)CC)c2c1C	i	i	i	18785	i
CCCSC1=C(C#N)C(c2ccc(OC)cc2)C2=C(CC(C)(C)CC2=O)N1 (centres undefined)	i	i	i	i	i
C/C(=C\c1ccc(N(C)C)cc1)[N+](=O)[O-]	i	i	i	22567	i
Cc1ccc(C)c(S(=O)(=O)NCC(=O)N2CCCC2)c1	i	?	i	i	i
Cc1cc(C(=O)N2CCCCCC2)cs1	i	i	i	23371	i
Oc1ccc(CN2CCCCC2)c2cccnc12	i	i	i	i	i
CCOc1ccc(C2=Nn3c(nnc3-c3ccc(OC)cc3)SC2)cc1	i	i	i	17851	i
CN(Cc1nc2ccccc2c(=O)[nH]1)C(=O)c1ccc(S(=O)(=O)N(C)C)cc1	i	i	i	20390	i
O=C(NC(CC1CCCCC1)C(=O)O)c1ccccc1 (centres undefined)	nt	i	i	i	i
CN(C(=O)NC1CCCCC1)c1ccccc1	i	i	i	i	i
COc1ccc(CC(=O)OCC(=O)NCCNC(=O)COC(=O)Cc2ccc(OC)cc2)cc1	nt	i	i	?	i
COc1ccc(Nc2nc(NCCO)nc(N3CCCC3)n2)cc1	nt	i	i	i	i
CC1=C(C(=O)Nc2ccccc2F)C(c2ccsc2)C2=C(CC(C)(C)CC2=O)N1 (centres undefined)	i	i	i	i	i
c1ccc(C2=Nn3c(nnc3-c3ccncc3)SC2)cc1	i	i	i	i	i
SMILES	SARS 3CLpro inh	BoNT F protease	BoNT A protease	Bead autofluor	Anthrax LF prot
CCNC(=O)CSc1nnc(-c2ccc(OC)cc2)n1CC(C)C	i	i	i	21420	i
COc1cc(/C=C2\SC(N3CCCCC3)=NC2=O)cc(OC)c1OC	i	i	i	i	i
O=C(Nc1ccc(NC(=O)c2ccc(Cl)cc2Cl)cc1)c1cccs1	i	i	i	i	i
C/C(Cc1ccccc1)=N\NC(=O)CNC(=O)c1cccc(Cl)c1	i	?	i	i	i
Nc1cc2c(cc1C(=O)c1ccc(Cl)cc1)OCCO2	i	i	?	22401	i
COc1ccccc1NC(=O)c1ccccc1NC(=O)c1cc(Cl)ccc1NC(=O)c1ccco1	i	i	?	21221	i
CCOC(=O)Cn1nc(C)n(-c2ccc(C)cc2)c1=O	i	i	i	22478	i
CC(SC1CCCC1)C(=O)Nc1ccnn1C(C)C (centres undefined)	i	i	?	20011	i
CN1CCN(/C=N/C2=C(C#N)C(c3ccccc3)C3=C(CC(C)(C)CC3=O)O2)CC1 (centres undefined)	i	i	i	22390	i
FC(F)(F)c1cccc(CN2CCN(c3ncccn3)CC2)c1	nt	i	i	i	i
CCC(C)NC(=O)CCc1nnc2ccc(N3CCC(C)CC3)nn12 (centres undefined)	i	i	i	i	i
